The results in this text go back to PubChem BioAssay (NCATS).

Unmarked numbers belong to inactive results. Results filed as inconclusive are left out. The source made the active and inactive calls. Unless noted, the call rests on the fitted dose curve; in most records, active means well fitted curve in the direction sought with a large enough effect; inconclusive means small, poorly fitted or top-dose-only effect, or another doubt; inactive means no such curve, though single readings can be large; an effect the other way counts as inactive or inconclusive. Some results are limits rather than exact numbers.

Assay [1] concerns the target Lysosomal acid glucosylceramidase (Homo sapiens) (UniProt P04062). The assay is described as follows: Glucocerebrosidase-p2 (AID 348; in the data active means potency below about 10 µM; further: potency means the concentration at half of the fitted maximal effect). Particulars: purified GBA, blue fluorogenic substrate, 40 min. The essentials: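 Normal human glucocerebrosidase (0.2 nM) with blue fluorogenic substrate (80 uM final) in citrate/phosphate pH 5.9 with 10mM sodium taurocholate, 0.01% tween-20; 40 min RT, NaOH/glycine stop; fluorescence Ex 365/Em 440; AC50 from a titration from 0.6 nM upwards.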

Assay [2] is described as follows: AP1 Signaling Pathway (AID 357; active means well fitted curve in either direction with a large enough effect, not every such curve was filed as active;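 further: ME-180 reporter cells stimulated with EGF at its EC50 level; on the % scale 0 is the no-effect control and ±100 the full control effect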). The following applies: ME-180 AP-1-bla reporter, EGF-induced, beta-lactamase ratio, 5 h; at 7.69 µM (top of the series) unless noted. An outline of the steps: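 First, ME-180 AP-1-bla cells were cultured overnight at 37 °C in low-serum Opti-MEM. Next, titrated compounds with EC50 EGF were incubated 5 hours. Finally, CCF4 was added for 2.5 hours and the 460/530 nm ratio recorded.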

The nature of assay [3]: NFAT Signaling Pathway (AID 444; active means well fitted curve in either direction with a large enough effect, not every such curve was filed as active;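 further: carbachol stimulus at about its EC50 of 1 µM final; on the % scale 0 is the no-effect control and ±100 the full control effect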). Particulars: Jurkat NFAT-bla M1, carbachol, beta-lactamase ratio, 5 h; at 7.69 µM (top of the series) unless noted. The essentials:
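Jurkat cells with NFAT-driven β-lactamase reporter and co-expressed M1 receptor, stimulated with carbachol (final 1 uM, ~EC50), compound titration, 5 h at 37 °C. CCF4 loaded 1 h at RT; 460/530 nm ratio gave %activity and AC50.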

The nature of assay [4]: Stat Signaling Pathway (AID 446; active means well fitted curve in either direction with a large enough effect, not every such curve was filed as active;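 further: ME-180 cervical cancer cells given 40 pM IL-6 alongside compound; SIE-controlled beta-lactamase reporter measured as 460/530 nm FRET emission ratio; on the % scale 0 is the no-effect control and ±100 the full control effect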). Particulars: ME-180 (cervical carcinoma) SIE beta-lactamase reporter, IL-6 stimulated, 5 h; at 7.69 µM (top of the series) unless noted. An outline of the steps:
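FRET read-out (405 nm excitation, 460/530 nm emission) of a beta-lactamase reporter under a STAT-inducible element in ME-180 cervical carcinoma cells. Cells with compound receive 40 pM IL-6 for 5 h. Values are normalised to AC90 stimulation and AC90 JAK-inhibitor controls.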

Assay [5] addresses Glucocorticoid receptor (Homo sapiens) (UniProt P04150). The assay is described as follows: GR-EFC Redistribution (AID 451; calls by dose curve; further: potency means the concentration at half of the fitted maximal effect). Particulars: CHO-K1 GR-EFC translocation, beta-gal luminescence, 2 h. The essentials: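 CHO-K1 cells expressing nuclear EA and GR-ED fragments of b-gal; compounds titrated up to 46 uM final, 2 h at 37 C. GR nuclear translocation read as complemented b-gal luminescence after 1 h RT detection.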

The target in assay [6] is Mitogen-activated protein kinase 10 (Mus musculus) (UniProt Q61831). The assay can be described thus: JNK3 AlphaScreen Assay (AID 530; active means well fitted curve in either direction with a large enough effect, not every such curve was filed as active;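 further: kinase came from lysate of stimulated human HepG2 cells; signal reports phosphorylation of biotinylated GST-cJun 1-79 at Ser73 with 10 µM ATP; on the % scale 0 is the no-effect control and ±100 the full control effect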). The following applies: JNK3 lysate, c-Jun phosphorylation; series mostly up to 57.1 µM. An outline of the steps:
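Activity was read by AlphaScreen after JNK3-containing HepG2 lysate (cytokine pre-activated) phosphorylated biotinylated GST-cJun with 10 uM ATP at room temperature. Phospho-Ser73 cJun antibody with Protein-A acceptor beads provided detection.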
On the technique in general: Bead proximity is the source of the signal in Alpha formats.

Assay [7] deals with 3',5'-cyclic-AMP phosphodiesterase 4B (Homo sapiens) (UniProt Q07343). The assay is described as follows: qHTS Assay for Inhibitors of PDE-IV (AID 607; active means well fitted activation curve with a large enough effect in the main read-out, with a control signal flat, not every such curve was filed as active; further: % of control where 0% means no effect). Particulars: HEK293 ACTOne CNG channel cells, membrane potential fluorescence; series mostly up to 22.9 µM. The essentials:
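Cell-based read-out of cAMP via a modified cyclic nucleotide-gated channel and membrane potential dye (535/590 nm) in HEK293 cells expressing PDE4 endogenously. Compounds tested up to 22.9 uM final; 100 uM RO 20-1724 reference.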
For orientation: Quantitative high-throughput screening tests each substance at several concentrations.

The target of assay [8] is Dual specificity protein kinase CLK4 (Homo sapiens) (UniProt Q9HAZ1). The assay can be described thus: qHTS Assay for Inhibitors of CDC-like Kinase 4 (Kinase-Glo Assay) (AID 1770). Further: nearly all actives have a fitted effect of over 65% in size. Further: potency means the concentration at half of the fitted maximal effect. The following applies: recombinant Clk4, Kinase-Glo ATP depletion luminescence; series mostly up to 66.7 µM. The essentials: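 Clk4 25 nM, RS peptide 100 uM, ATP 1 uM, pH 7.5 Tris, 10 mM MgCl2, 2.5 mM DTT; 4.5 h RT; ATP depletion read by Kinase-Glo luminescence.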
Dual specificity protein kinase CLK4 (Homo sapiens), sequence (Q9HAZ1 whole entry, looked up): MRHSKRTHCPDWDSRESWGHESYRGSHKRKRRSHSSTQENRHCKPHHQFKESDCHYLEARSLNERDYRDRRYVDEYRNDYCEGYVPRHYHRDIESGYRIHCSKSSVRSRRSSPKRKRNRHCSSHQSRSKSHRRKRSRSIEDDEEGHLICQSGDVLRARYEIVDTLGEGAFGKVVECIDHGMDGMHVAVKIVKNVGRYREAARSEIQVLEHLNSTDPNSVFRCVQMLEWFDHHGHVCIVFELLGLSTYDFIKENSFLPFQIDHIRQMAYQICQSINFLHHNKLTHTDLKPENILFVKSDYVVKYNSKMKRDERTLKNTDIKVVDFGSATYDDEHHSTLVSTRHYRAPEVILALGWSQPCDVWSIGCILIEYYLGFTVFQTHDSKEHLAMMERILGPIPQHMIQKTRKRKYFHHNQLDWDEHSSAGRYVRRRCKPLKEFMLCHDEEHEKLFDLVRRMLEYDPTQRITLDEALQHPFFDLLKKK

For assay [9] the target is unchanged. The assay can be described thus: qHTS Assay for Inhibitors of CDC-like Kinase 4 (ADP-Glo Assay) (AID 1771). Further: nearly all actives have a fitted effect of over 70% in size. Further: potency means the concentration at half of the fitted maximal effect. Particulars: recombinant CLK4, ADP-Glo luminescence; series mostly up to 80 µM. An outline of the steps: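 ADP production was read by ADP-Glo luminescence after residual ATP depletion, following 1 h room-temperature reaction of 25 nM Clk4, 1 uM ATP and 100 uM RS peptide with MgCl2, EGTA, DTT and Triton X-100.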

The target is the same in assay [10]. The assay is described as follows: qHTS Assay for Inhibitors of CDC-like Kinase 4 (ADP-FP Assay) (AID 1795). Further: nearly all actives have a fitted effect of over 60% in size. Further: potency means the concentration at half of the fitted maximal effect. The following applies: Transcreener ADP fluorescence polarization; series mostly up to 50 µM. The essentials:
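Kinase activity was followed as ADP output, converted from fluorescence polarization with a calibration curve. Reactions ran one hour at low ATP (1 uM) with RS peptide substrate.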

Assay [11] has as its target Ubiquitin carboxyl-terminal hydrolase 1 (Homo sapiens) (UniProt O94782). The assay is described as follows: Inhibitors of USP1/UAF1: Pilot qHTS (AID 504865).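 Further: rhodamine fluorescence freed from ubiquitin-rhodamine substrate followed over time; top concentration of the series differs between compounds; on the % scale 0 is the no-effect control and ±100 the full control effect; nearly all actives have a fitted effect of over 35% in size.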 Particulars: purified USP1/UAF1, Ub-rhodamine cleavage fluorescence; series mostly up to 54.9 µM. The essentials: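 Enzyme-free wells gave the negative control, while test wells held 1nM USP1/UAF1 preincubated with compound for 15 min at room temperature. Ub-Rho at 150nM final started the reaction, and fluorescence at 480/540 nm was recorded kinetically.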

A short description of assay [12]: Primary qHTS for small molecule stabilizers of the endoplasmic reticulum resident proteome: Secreted ER Calcium Modulated Protein (SERCaMP) assay (AID 1508630). Further: on the % scale 0 is the no-effect control and ±100 the full control effect. The following applies: SH-SY5Y GLuc-SERCaMP (Gaussia luciferase released on ER calcium loss) secretion, thapsigargin, luminescence; series mostly up to 38.4 µM. An outline of the steps:
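The SH-SY5Y reporter protocol was run at 3 concentrations up to 38.3 uM (primary) or 11 concentrations (follow-up): 16 h compound, 100 nM thapsigargin for 4 h, then extracellular luciferase luminescence.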

The target in assay [13] is Glucocorticoid receptor (Homo sapiens) (UniProt P04150). The assay can be described thus: GR-GFP Redistribution (AID 450;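 active means compounds whose dose series gives a full or clear partial fitted curve of increased nuclear translocation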; further: potency means the concentration at half of the fitted maximal effect). Particulars: U2OS GR-GFP nuclear translocation, laser cytometry, 2 h.
Glucocorticoid receptor (Homo sapiens), sequence (P04150 whole entry, looked up, the tested form may be a part): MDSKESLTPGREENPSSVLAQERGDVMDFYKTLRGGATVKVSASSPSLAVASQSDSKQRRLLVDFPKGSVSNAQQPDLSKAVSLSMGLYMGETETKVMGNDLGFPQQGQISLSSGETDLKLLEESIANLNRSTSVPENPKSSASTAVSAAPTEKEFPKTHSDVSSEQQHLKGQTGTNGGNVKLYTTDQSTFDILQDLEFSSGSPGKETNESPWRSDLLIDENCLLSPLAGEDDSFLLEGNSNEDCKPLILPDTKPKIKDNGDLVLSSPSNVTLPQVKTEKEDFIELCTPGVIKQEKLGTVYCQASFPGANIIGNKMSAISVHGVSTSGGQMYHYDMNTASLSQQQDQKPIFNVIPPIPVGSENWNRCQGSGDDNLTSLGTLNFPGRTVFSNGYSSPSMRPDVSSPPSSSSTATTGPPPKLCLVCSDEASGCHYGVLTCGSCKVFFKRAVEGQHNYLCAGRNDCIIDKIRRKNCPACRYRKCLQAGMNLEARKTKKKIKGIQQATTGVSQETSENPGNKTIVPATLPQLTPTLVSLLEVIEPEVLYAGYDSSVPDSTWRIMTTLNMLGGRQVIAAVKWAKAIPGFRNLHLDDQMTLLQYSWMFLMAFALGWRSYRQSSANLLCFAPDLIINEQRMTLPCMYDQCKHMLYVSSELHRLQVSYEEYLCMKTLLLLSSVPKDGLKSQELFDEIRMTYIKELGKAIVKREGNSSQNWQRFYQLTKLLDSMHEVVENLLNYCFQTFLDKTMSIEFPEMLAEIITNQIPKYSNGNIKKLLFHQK
The target in assay [14] is Cytochrome P450 2C9 (Homo sapiens) (UniProt P11712). The assay can be described thus: qHTS Assay for Inhibitors and Substrates of Cytochrome P450 2C9 (AID 883). Further: on the % scale 0 is the no-effect control and ±100 the full control effect; nearly all actives have a fitted effect of over 60% in size. Particulars: recombinant CYP2C9, luciferin-H luminescence, 60 min; series mostly up to 57.1 µM. The essentials: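 10nM CYP2C9 + 100uM Luciferin-H (=KM), 25mM KPO4; cpd 10 min 37C; NADPH regen, 60 min 37C; stop/detect with P450 Glo-Buffer 20 min; luminescence. Norm. to 57uM sulphaphenazole as full inhibition.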
Cytochrome P450 2C9 (Homo sapiens), sequence (P11712 whole entry, looked up): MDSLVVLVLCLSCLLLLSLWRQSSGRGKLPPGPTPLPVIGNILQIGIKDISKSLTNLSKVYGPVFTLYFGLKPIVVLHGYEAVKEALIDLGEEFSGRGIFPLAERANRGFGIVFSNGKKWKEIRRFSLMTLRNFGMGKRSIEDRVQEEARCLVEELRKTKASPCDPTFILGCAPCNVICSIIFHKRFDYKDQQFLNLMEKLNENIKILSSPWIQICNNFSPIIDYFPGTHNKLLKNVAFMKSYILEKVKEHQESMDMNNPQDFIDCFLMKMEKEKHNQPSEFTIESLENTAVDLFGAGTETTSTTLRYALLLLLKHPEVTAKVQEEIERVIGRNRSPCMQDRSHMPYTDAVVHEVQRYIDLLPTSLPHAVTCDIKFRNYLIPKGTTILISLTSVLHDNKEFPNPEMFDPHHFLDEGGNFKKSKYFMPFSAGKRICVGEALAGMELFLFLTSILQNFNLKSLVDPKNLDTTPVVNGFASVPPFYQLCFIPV

Assay [15] concerns the target Cytochrome P450 2C19 (Homo sapiens) (UniProt P33261). The assay can be described thus: qHTS Assay for Inhibitors and Substrates of Cytochrome P450 2C19 (AID 899). Further: potency means the concentration at half of the fitted maximal effect; nearly all actives have a fitted effect of over 60% in size. Particulars: recombinant CYP2C19, luciferin-H EGE luminescence; series mostly up to 57.1 µM. The essentials:
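Luminescent read-out of luciferin formed from Luciferin-H EGE (10uM, equal to KM). Enzyme 5nM in 50mM KPO4; compound added, 10 min at 37C, then NADPH regenerating system for 60 min at 37C. Full inhibition defined by 57uM ketoconazole.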

Ubiquitin carboxyl-terminal hydrolase 1 (Homo sapiens), sequence (O94782 whole entry, looked up): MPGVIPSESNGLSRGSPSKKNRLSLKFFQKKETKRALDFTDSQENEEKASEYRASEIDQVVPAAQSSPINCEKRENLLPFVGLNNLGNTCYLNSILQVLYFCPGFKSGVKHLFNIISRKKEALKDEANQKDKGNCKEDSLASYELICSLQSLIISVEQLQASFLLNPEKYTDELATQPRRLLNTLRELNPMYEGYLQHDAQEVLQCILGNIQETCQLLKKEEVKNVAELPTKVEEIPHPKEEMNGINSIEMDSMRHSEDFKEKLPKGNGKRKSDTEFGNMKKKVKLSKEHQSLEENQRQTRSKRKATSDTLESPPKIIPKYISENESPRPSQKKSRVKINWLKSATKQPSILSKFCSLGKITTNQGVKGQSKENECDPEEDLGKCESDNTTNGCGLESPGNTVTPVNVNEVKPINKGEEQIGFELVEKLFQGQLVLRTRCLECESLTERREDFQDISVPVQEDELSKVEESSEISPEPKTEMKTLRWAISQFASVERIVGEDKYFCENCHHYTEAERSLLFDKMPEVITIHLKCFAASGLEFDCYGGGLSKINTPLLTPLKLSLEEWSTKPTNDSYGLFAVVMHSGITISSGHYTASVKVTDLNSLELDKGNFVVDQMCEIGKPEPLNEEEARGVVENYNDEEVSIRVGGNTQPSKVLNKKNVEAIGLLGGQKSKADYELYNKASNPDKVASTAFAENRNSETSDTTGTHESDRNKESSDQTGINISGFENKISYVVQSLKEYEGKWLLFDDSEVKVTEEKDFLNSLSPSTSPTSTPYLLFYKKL
3',5'-cyclic-AMP phosphodiesterase 4B (Homo sapiens), sequence (Q07343 whole entry, looked up): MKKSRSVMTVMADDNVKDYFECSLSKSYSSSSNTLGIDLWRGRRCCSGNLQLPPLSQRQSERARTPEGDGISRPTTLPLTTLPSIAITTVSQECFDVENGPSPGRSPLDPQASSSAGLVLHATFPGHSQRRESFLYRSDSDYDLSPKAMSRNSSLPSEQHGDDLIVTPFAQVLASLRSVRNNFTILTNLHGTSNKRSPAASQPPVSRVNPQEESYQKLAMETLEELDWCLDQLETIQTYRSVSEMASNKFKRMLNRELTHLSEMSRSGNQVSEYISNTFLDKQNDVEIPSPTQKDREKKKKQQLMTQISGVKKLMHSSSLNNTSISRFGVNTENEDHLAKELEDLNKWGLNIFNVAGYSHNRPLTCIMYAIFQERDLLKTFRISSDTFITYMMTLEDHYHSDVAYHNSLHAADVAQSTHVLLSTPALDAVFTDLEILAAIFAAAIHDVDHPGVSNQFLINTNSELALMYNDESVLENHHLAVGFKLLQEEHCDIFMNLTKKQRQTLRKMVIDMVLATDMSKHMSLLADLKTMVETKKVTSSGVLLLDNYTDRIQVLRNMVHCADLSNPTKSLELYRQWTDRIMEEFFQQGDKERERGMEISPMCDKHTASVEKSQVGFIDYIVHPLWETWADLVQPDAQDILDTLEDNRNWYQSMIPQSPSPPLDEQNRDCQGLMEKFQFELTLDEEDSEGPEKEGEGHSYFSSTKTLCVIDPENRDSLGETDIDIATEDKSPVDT
Lysosomal acid glucosylceramidase (Homo sapiens), sequence (P04062 whole entry, looked up): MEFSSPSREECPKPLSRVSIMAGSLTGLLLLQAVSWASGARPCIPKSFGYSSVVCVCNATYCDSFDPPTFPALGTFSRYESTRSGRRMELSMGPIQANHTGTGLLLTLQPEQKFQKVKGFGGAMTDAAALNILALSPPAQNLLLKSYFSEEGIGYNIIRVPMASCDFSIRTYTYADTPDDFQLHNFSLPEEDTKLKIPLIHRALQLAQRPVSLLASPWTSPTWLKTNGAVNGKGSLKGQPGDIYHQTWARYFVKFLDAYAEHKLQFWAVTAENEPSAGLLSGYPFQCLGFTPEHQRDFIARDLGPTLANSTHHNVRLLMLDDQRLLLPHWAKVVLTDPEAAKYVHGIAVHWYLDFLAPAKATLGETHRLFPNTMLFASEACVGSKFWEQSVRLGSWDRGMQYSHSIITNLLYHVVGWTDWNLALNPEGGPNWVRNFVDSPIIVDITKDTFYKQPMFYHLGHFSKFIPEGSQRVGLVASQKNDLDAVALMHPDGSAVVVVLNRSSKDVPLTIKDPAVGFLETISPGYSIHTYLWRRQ
Cytochrome P450 2C19 (Homo sapiens), sequence (P33261 whole entry, looked up): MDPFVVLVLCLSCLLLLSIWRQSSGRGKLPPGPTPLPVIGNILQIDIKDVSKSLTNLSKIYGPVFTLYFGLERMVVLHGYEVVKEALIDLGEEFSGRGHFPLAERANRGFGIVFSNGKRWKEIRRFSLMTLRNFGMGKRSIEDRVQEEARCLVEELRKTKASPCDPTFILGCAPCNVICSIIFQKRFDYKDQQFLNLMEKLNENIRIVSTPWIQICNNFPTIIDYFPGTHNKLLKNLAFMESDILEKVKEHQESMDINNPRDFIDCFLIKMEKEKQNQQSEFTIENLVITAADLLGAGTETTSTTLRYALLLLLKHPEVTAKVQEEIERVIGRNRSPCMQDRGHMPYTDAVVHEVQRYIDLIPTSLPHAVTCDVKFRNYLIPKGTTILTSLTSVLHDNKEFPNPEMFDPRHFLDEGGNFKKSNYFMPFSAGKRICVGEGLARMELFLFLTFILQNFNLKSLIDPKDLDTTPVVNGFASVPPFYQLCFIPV

As to `COc1ccccc1-c1cncnc1Nc1ccccc1`, the values for the Potency in assay [1] and in assay [5] were over 11.4 µM and over 46 µM, respectively. Further, the activity change, negative = inhibition was -6.14% in [2] and -4.57% in assay [3]. Further, the activity, negative = inhibition in assay [4] is 5.08%. Besides, the Potency result in assay [6], in [7], in assay [8], in [9], in [10] and in [11] was “inactive” each time. In assay [12], the result was inactive.
Consider `COc1ncc2ncc(=O)n(CCc3ccccc3)c2n1`, for which the Potency in assay [1] is over 11.4 µM; in [5] it was over 46 µM; in assay [8], 14.1 µM (active); in [9], 14.1 µM (active); in assay [10], 10 µM (active). The results for the activity change, negative = inhibition in assay [2] and in assay [3] were -10.9% and 4.91%, respectively. In addition, the activity, negative = inhibition in [4] was -13.6%. Also, the Potency result in [6], in [7] and in assay [11] was “inactive” each time. Moreover, the outcome in [12] was inactive.
On to `N#Cc1cccc(-c2nc3cnc(N4CCOCC4)nc3n(Cc3ccc(F)cc3)c2=O)c1`, for which the Potency was over 11.4 µM in assay [1], over 9.22 µM in [13] and over 46 µM in assay [5]. The activity change, negative = inhibition is -7.31% in [2] and 27.2% in assay [3]. Moreover, the activity, negative = inhibition in assay [4] was 13.2%. Besides, the Potency result in assay [6], in [7], in [14], in assay [8], in assay [9] and in assay [10] was “inactive” each time. Besides, the Potency result in [11] was “inactive”. The outcome in assay [12] was inactive.
In the case of `FC(F)(F)c1ccccc1-c1cncnc1NCc1ccccc1`, the Potency was over 11.4 µM in [1] and over 46 µM in assay [5]. The values for the activity change, negative = inhibition in [2] and in [3] were -12.5% and -25.7%, respectively. In addition, the activity, negative = inhibition in assay [4] is 8.04%. The Potency entry in [6], in assay [8], in [9], in assay [10] and in assay [11] was “inactive” throughout. In addition, the result in assay [12] was inactive.
In the case of `COc1ccccc1-c1cc(N(C)Cc2ccco2)ncn1`, the Potency in assay [1] is over 11.4 µM; in assay [13] it was over 46 µM; in [5], over 46 µM; in assay [15], 3.98 µM (active); in assay [8] it was 28.2 µM (active); in assay [9], 35.5 µM (active). Further, the activity change, negative = inhibition is 28.4% in assay [2] and -15.8% in assay [3]. Further, in assay [4], the activity, negative = inhibition is 5.75%. Also, the Potency entry in assay [6], in assay [7], in [10] and in assay [11] was “inactive” throughout. For the same compound, in assay [12], the outcome was inactive.
For `COc1cccc(Cn2c(=O)c(-c3cn(C)c4ccccc34)nc3cnc(N4CCOCC4)nc32)c1`, the results for the Potency in [1], in assay [13] and in assay [5] were over 11.4 µM, over 9.22 µM and over 46 µM, respectively. Also, the activity change, negative = inhibition in assay [2] was 5%; in [3], 7.78%. For the same compound, the activity, negative = inhibition in assay [4] was 10.6%. Also, the Potency entry in [6], in [7], in [8], in [9], in [10] and in assay [11] was “inactive” throughout. Further, the outcome in assay [12] was inactive.
On to `CN(C)c1ncc2nc(-c3ccc(Cl)cc3)c(=O)n(CCC#N)c2n1`, for which the figures for the Potency in assay [1], in assay [13] and in assay [5] were over 11.4 µM, over 9.22 µM and over 46 µM, respectively. Moreover, the activity change, negative = inhibition in assay [2] was 7.51%; in assay [3], 17.6%. Besides, the activity, negative = inhibition in assay [4] is 17.6%. For the same compound, the Potency entry in assay [6], in assay [7], in [8], in assay [9], in assay [10] and in assay [11] was “inactive” in each case. Also, the outcome in assay [12] was inactive.
